Unmarked numbers belong to inactive results. Inconclusive results are not listed. Entries that show only a call come without a potency. Calls of active or inactive are those of the source. The call rests on the fitted dose curve; in most records, active means well fitted inhibition curve with a large enough effect; inconclusive means small, poorly fitted or top-dose-only effect; inactive means flat fitted curve, though single readings scatter.

Glutathione peroxidase 1 (Homo sapiens), sequence (P07203 whole entry, looked up): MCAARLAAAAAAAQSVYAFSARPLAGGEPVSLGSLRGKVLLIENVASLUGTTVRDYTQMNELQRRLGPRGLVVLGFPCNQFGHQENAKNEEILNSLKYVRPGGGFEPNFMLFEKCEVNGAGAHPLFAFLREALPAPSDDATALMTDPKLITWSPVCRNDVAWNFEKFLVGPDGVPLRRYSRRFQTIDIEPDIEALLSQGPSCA

For the first assay, the target named is Glutathione peroxidase 1 (Homo sapiens) (UniProt P07203). Description: Primary qHTS Assay for Inhibitors of Recombinant Selenoprotein Glutathione Peroxidase 1 (GPX1) (AID 1845191). Further: nearly all actives have a fitted effect of over 65% in size. Further: potency means the concentration at half of the fitted maximal effect. The conditions noted are these: recombinant GPX1, GR-coupled NADPH fluorescence, 15 min; series mostly up to 48.8 µM. The essentials:
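NADPH consumption tracked by fluorescence at 340/450 nm between t=0 and t=15 min, room temperature. Final mix: 10 nM GPX1, 100 nM glutathione reductase, 1 mM GSH, 0.5 mM NADPH, 0.5 mM cumene hydroperoxide, 0.01% BSA; 30 min compound–enzyme preincubation.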
Regarding `CCn1c(-c2nonc2N)nc2cncc(CNC3CCNCC3)c21`, the Potency entry was “inactive”.

Turning to `CN1c2ccccc2C(=O)N2CCc3c([nH]c4ccccc34)C21` (stereo unspecified), the Potency entry was “inactive”.

As for `Cc1cc(C(C)Nc2ccccc2)c2nc(N3CCOCC3)cc(=O)n2c1` (stereo unspecified), the Potency result is “inactive”.

Regarding `O=c1[nH]nc(OCCCc2ccc(Cl)cc2)c(NCc2cccnc2)c1Br`, the Potency result is “inactive”.

Take `COc1cc(Nc2nc3ccccc3nc2NS(=O)(=O)c2ccc(NC(=O)c3ccc(C)c(OC)c3)cc2)cc(OC)c1`: the Potency entry is “inactive”.

`COc1ccc(-c2nc3ccc(C4=NNC(=O)CC4C)cc3[nH]2)cc1` (stereo unspecified): the Potency entry is “inactive”.

Regarding `CN1C(=O)C(Cc2c[nH]c3ccccc23)NC1=S` (stereo unspecified), the Potency result was “inactive”.

With `CCNC(=O)c1noc(-c2cc(C(C)C)c(O)cc2O)c1-c1ccc(CN2CCOCC2)cc1`, the Potency entry was “inactive”.

For the compound `CNC1CCC(N(Cc2cccc(-c3ccncc3)c2)C(=O)c2sc3ccccc3c2Cl)CC1` (stereo unspecified), the Potency entry is “inactive”.

As for `CCN1CCC(n2cc(CNc3cc(Cl)c4ncc(C#N)c(Nc5ccc(F)c(Cl)c5)c4c3)nn2)CC1`, the Potency is 1.15 µM (active).

As for `O=C(CCCN1CCN(c2ccc(F)cc2)CC1)NC1c2ccccc2CSc2ccccc21` (stereo unspecified), the Potency entry was “inactive”.

Turning to `CC1CCN(c2cc(N3CCN(C)CC3)ccc2NC(=O)c2cc(C#N)c[nH]2)CC1`, the Potency result is “inactive”.

Regarding `CNC(=O)c1c(-c2ccc(F)cc2)oc2cc(N(CCO)S(C)(=O)=O)c(C3CC3)cc12`, the Potency entry was “inactive”.

Take `COc1cc2nccc(Oc3ccc(NC(=O)Nc4cc(C)on4)c(Cl)c3)c2cc1OC`: the Potency entry was “inactive”.

Take `COc1ccc(-c2ccc3ncc4c(c3c2)n(-c2ccc(N3CCNCC3)c(C(F)(F)F)c2)c(=O)n4C)cn1`: the Potency entry is “inactive”.

For the compound `COc1ccc(Cn2ccc3ccc(C(=O)NO)cc32)cc1`, the Potency entry was “inactive”.

As to `Cc1nc2c([nH]1)CCN(C(=O)c1ccc(NC(=O)c3ccccc3-c3ccccc3)cc1)c1ccccc1-2`, the Potency entry was “inactive”.

For `C[C@@H](NC(=O)c1ncnc(N)c1Cl)c1ncc(C(=O)Nc2cc(C(F)(F)F)c(Cl)cn2)s1`, the Potency result was “inactive”.

Take `Cc1cc2c(cc1C1(c3ccc(C(=O)O)cn3)CC1)C(C)(C)CCC2(C)C`: the Potency result was “inactive”.

For `NS(=O)(=O)c1ccc(Nc2nc(OCC3CCCCC3)c3[nH]cnc3n2)cc1`, the Potency result is “inactive”.

Take `CC(C)(C)c1nc(-c2cccc(NS(=O)(=O)c3c(F)cccc3F)c2F)c(-c2ccnc(N)n2)s1`: the Potency entry is “inactive”.

Turning to `COc1nccc(-c2c(-c3ccc(F)cc3)ncn2C2CCNCC2)n1`, the Potency entry is “inactive”.

With `Cc1ccccc1-n1c(Cn2nc(-c3cccc(O)c3)c3c(N)ncnc32)nc2cccc(C)c2c1=O`, the Potency entry was “inactive”.

With `Fc1ccc(CNc2ncnc3ccc(F)cc23)cc1`, the Potency result is “inactive”.

As for `Cc1cc(-c2ncc(CC(=O)Nc3ccc(-c4cnccn4)cn3)cc2C)ccn1`, the Potency result was “inactive”.

For the compound `CCC(=O)N1CCN(c2ccc(-n3c(=O)ccc4cnc5ccc(-c6cnc7ccccc7c6)cc5c43)cc2C(F)(F)F)CC1`, the Potency result was “inactive”.

For `O=C1C(c2c(O)[nH]c3ccccc23)=Nc2ccccc21`, the Potency entry is “inactive”.

For the compound `Cc1cnc(Nc2cccc(CN3CCOCC3)c2)nc1Nc1cccc(S(=O)(=O)NC(C)(C)C)c1`, the Potency result is “inactive”.

As to `CC1=C[C@@H]2[C@@H]([C@@H](O)C[C@@]3(C)[C@H]2C[C@@H](C)[C@]3(O)C(=O)CO)[C@@]2(C)Cc3cnn(-c4ccccc4)c3C=C12`, the Potency result was “inactive”.

Consider `C[C@@H]1CCO[C@H]2Cn3cc(C(=O)NCc4ccc(F)cc4F)c(=O)c(O)c3C(=O)N12`, for which the Potency result was “inactive”.

For `NS(=O)(=O)c1cc(Cl)c(Cl)c(S(N)(=O)=O)c1`, the Potency result was “inactive”.

Another assay deals with Phospholipid hydroperoxide glutathione peroxidase GPX4 (Homo sapiens) (UniProt P36969). Description: Primary qHTS Assay for Inhibitors of Recombinant Selenoprotein Glutathione Peroxidase 4 (GPX4) (AID 1845192). Further: nearly all actives have a fitted effect of over 65% in size. The conditions noted are these: recombinant GPX4, GR-coupled NADPH fluorescence, 15 min; series mostly up to 50 µM. Put shortly: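 NADPH consumption followed by fluorescence at 340/450 nm, t=0 and after 15 min at room temperature. Reaction started with cumene hydroperoxide (0.5 mM final) after 30 min compound–GPX4 preincubation; final 200 nM GPX4, 100 nM GR, 1 mM GSH, 0.5 mM NADPH.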
Phospholipid hydroperoxide glutathione peroxidase GPX4 (Homo sapiens), sequence (P36969 whole entry, looked up): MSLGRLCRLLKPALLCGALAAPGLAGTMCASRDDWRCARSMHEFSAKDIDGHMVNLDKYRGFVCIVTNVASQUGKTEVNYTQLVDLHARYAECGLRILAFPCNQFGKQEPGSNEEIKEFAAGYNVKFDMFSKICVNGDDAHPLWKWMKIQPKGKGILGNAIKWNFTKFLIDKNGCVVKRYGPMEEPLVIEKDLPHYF
For the compound `Cc1cc(C(C)Nc2ccccc2)c2nc(N3CCOCC3)cc(=O)n2c1` (stereo unspecified), the Potency entry is “inactive”.

Regarding `CNC1CCC(N(Cc2cccc(-c3ccncc3)c2)C(=O)c2sc3ccccc3c2Cl)CC1` (stereo unspecified), the Potency result is “inactive”.

Regarding `COc1cc2nccc(Oc3ccc(NC(=O)Nc4cc(C)on4)c(Cl)c3)c2cc1OC`, the Potency entry is “inactive”.

Turning to `Cc1ccc(C2=Nc3ccc(Cl)cc3OC2)cc1`, the Potency result was “inactive”.

Take `C[C@@H](NC(=O)c1ncnc(N)c1Cl)c1ncc(C(=O)Nc2cc(C(F)(F)F)c(Cl)cn2)s1`: the Potency result was “inactive”.

On to `CCC(=O)N1CCN(c2ccc(-n3c(=O)ccc4cnc5ccc(-c6cnc7ccccc7c6)cc5c43)cc2C(F)(F)F)CC1`, for which the Potency result is “inactive”.

For the compound `O=C1C(c2c(O)[nH]c3ccccc23)=Nc2ccccc21`, the Potency entry was “inactive”.

For `O=C(Nc1ccc(OC(F)(F)F)cc1)c1sccc1NCc1ccnc2ccccc12`, the Potency result is “inactive”.

A further assay has as its target Luciferin 4-monooxygenase (Photinus pyralis) (UniProt P08659). Description: Primary firefly luciferase (FLuc) qHTS assay for identification of artifact compounds. (AID 1845220). Further: nearly all actives have a fitted effect of over 60% in size. Further: potency means the concentration at half of the fitted maximal effect. The conditions noted are these: purified firefly luciferase, luminescence, 5 min; series mostly up to 54.1 µM. The essentials:
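FLuc 10 nM; luciferin 10 uM; ATP 10 uM; Tris-acetate pH 7.6, Mg-acetate 10 mM; 15 min RT preincubation; 5 min reaction; luminescence.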
As for `CCn1c(-c2nonc2N)nc2cncc(CNC3CCNCC3)c21`, the Potency result was “inactive”.

In the case of `C[C@@]1(C(=O)Nc2ccc(F)nc2)CCCN1c1nc(Nc2cc(C3CC3)[nH]n2)c2cccn2n1`, the Potency result is “inactive”.

As to `CN1c2ccccc2C(=O)N2CCc3c([nH]c4ccccc34)C21` (stereo unspecified), the Potency result is “inactive”.

Take `O=c1[nH]nc(OCCCc2ccc(Cl)cc2)c(NCc2cccnc2)c1Br`: the Potency entry is “inactive”.

For `COc1cc(Nc2nc3ccccc3nc2NS(=O)(=O)c2ccc(NC(=O)c3ccc(C)c(OC)c3)cc2)cc(OC)c1`, the Potency result was “inactive”.

Turning to `COc1ccc(-c2nc3ccc(C4=NNC(=O)CC4C)cc3[nH]2)cc1` (stereo unspecified), the Potency was 10.7 µM (active).

For `CN1C(=O)C(Cc2c[nH]c3ccccc23)NC1=S` (stereo unspecified), the Potency result was “inactive”.

As for `CCNC(=O)c1noc(-c2cc(C(C)C)c(O)cc2O)c1-c1ccc(CN2CCOCC2)cc1`, the Potency result was “inactive”.

Take `CNC1CCC(N(Cc2cccc(-c3ccncc3)c2)C(=O)c2sc3ccccc3c2Cl)CC1` (stereo unspecified): the Potency entry was “inactive”.

Take `CCN1CCC(n2cc(CNc3cc(Cl)c4ncc(C#N)c(Nc5ccc(F)c(Cl)c5)c4c3)nn2)CC1`: the Potency result is “inactive”.

On to `O=C(CCCN1CCN(c2ccc(F)cc2)CC1)NC1c2ccccc2CSc2ccccc21` (stereo unspecified), for which the Potency result is “inactive”.

On to `CC1CCN(c2cc(N3CCN(C)CC3)ccc2NC(=O)c2cc(C#N)c[nH]2)CC1`, for which the Potency entry is “inactive”.

For `CNC(=O)c1c(-c2ccc(F)cc2)oc2cc(N(CCO)S(C)(=O)=O)c(C3CC3)cc12`, the Potency result is “inactive”.

With `COc1cc2nccc(Oc3ccc(NC(=O)Nc4cc(C)on4)c(Cl)c3)c2cc1OC`, the Potency result was “inactive”.

As to `CN(C)c1ccc(-c2nc3ncc(Cl)c(N4CCN(CC(=O)Nc5nccs5)CC4)c3[nH]2)cc1`, the Potency entry is “inactive”.

In the case of `COc1ccc(-c2ccc3ncc4c(c3c2)n(-c2ccc(N3CCNCC3)c(C(F)(F)F)c2)c(=O)n4C)cn1`, the Potency entry is “inactive”.

Consider `COc1ccc(Cn2ccc3ccc(C(=O)NO)cc32)cc1`, for which the Potency result was “inactive”.

Regarding `Cc1nc2c([nH]1)CCN(C(=O)c1ccc(NC(=O)c3ccccc3-c3ccccc3)cc1)c1ccccc1-2`, the Potency entry was “inactive”.

Consider `C[C@@H](NC(=O)c1ncnc(N)c1Cl)c1ncc(C(=O)Nc2cc(C(F)(F)F)c(Cl)cn2)s1`, for which the Potency result was “inactive”.

In the case of `Cc1cc2c(cc1C1(c3ccc(C(=O)O)cn3)CC1)C(C)(C)CCC2(C)C`, the Potency result was “inactive”.

On to `NS(=O)(=O)c1ccc(Nc2nc(OCC3CCCCC3)c3[nH]cnc3n2)cc1`, for which the Potency result was “inactive”.

For `CC(C)(C)c1nc(-c2cccc(NS(=O)(=O)c3c(F)cccc3F)c2F)c(-c2ccnc(N)n2)s1`, the Potency entry is “inactive”.

Consider `COc1nccc(-c2c(-c3ccc(F)cc3)ncn2C2CCNCC2)n1`, for which the Potency entry is “inactive”.

Regarding `Cc1ccccc1-n1c(Cn2nc(-c3cccc(O)c3)c3c(N)ncnc32)nc2cccc(C)c2c1=O`, the Potency entry was “inactive”.

For the compound `Fc1ccc(CNc2ncnc3ccc(F)cc23)cc1`, the Potency result is “inactive”.

As to `Cc1cc(-c2ncc(CC(=O)Nc3ccc(-c4cnccn4)cn3)cc2C)ccn1`, the Potency result is “inactive”.

For the compound `CCC(=O)N1CCN(c2ccc(-n3c(=O)ccc4cnc5ccc(-c6cnc7ccccc7c6)cc5c43)cc2C(F)(F)F)CC1`, the activity change, negative = inhibition was 2.1% [at 11.6 µM].

`O=C1C(c2c(O)[nH]c3ccccc23)=Nc2ccccc21`: the Potency entry is “inactive”.

On to `Cc1cnc(Nc2cccc(CN3CCOCC3)c2)nc1Nc1cccc(S(=O)(=O)NC(C)(C)C)c1`, for which the Potency entry is “inactive”.

For the compound `CC1=C[C@@H]2[C@@H]([C@@H](O)C[C@@]3(C)[C@H]2C[C@@H](C)[C@]3(O)C(=O)CO)[C@@]2(C)Cc3cnn(-c4ccccc4)c3C=C12`, the Potency result is “inactive”.

Regarding `C[C@@H]1CCO[C@H]2Cn3cc(C(=O)NCc4ccc(F)cc4F)c(=O)c(O)c3C(=O)N12`, the Potency result was “inactive”.

With `NS(=O)(=O)c1cc(Cl)c(Cl)c(S(N)(=O)=O)c1`, the Potency entry was “inactive”.

Values taken from PubChem BioAssay (NCATS).
